Assay outcomes: PubChem BioAssay, National Center for Advancing Translational Sciences (NCATS)
The list is not random: actives were taken first. Their share in the collection is about 2.2%.
B2AR arrestin: qHTS assay of beta-arrestin-biased ligands of beta2-adrenergic receptor. Potency, µM (doses to about 46.1 µM), without a hit: top-dose activation, most hits filed as activators. beta-arrestin recruitment to beta2AR, cell-based reporter. AID 492947, 2010. Beta-2 adrenergic receptor (Homo sapiens), P07550. 0.02% of 330,000 active;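 note: potency is the fitted concentration of half-maximal effect; 0% = DMSO controls and full agonism = EC100 isoproterenol or metaproterenol; nearly all actives have a fitted effect of over 65% in size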
Nrf2 inh: Nrf2 qHTS screen for inhibitors | Potency, µM (top dose mostly 46 µM), without a hit: at the top dose activity change, negative = inhibition, most hits filed as inhibitors | AID 504444, 2011 | A549 ARE-Fluc reporter, luciferase luminescence, 18-24 h | 2.1% of 360,000 active; note: potency is the fitted concentration of half-maximal effect; % is set by controls: 0 for no effect and ±100 for the full control effect; nearly all actives have a fitted effect of over 60% in size
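Nrf2 function is reported as luminescence of an ARE-controlled luciferase in A549 cells. Compounds were tested at several concentrations, and a CellTiter-Fluor read on the same wells flagged cytotoxicity.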
miR-21 act: qHTS Assay for Modulators of miRNAs and/orActivators of miR-21 | HeLa miR-21 FLuc reporter, luciferase, 48 h | 340,000 tested, under 10 active | AID 2288, 2010 | Potency, µM (doses to about 38.3 µM), without a hit: top-dose activity change, positive = activation, actives largely listed as activators;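 note: % of control where 0% means no effect; miR-21 action dims this reporter so a rising signal means less miR-21 action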
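HeLa cells endogenously expressing miR-21, stably carrying CMV-driven firefly luciferase with a downstream miR-21 binding site, 2000 cells/well. Titrations up to approximately 40 uM, 48 hours; luciferase luminescence read.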
A549 tox-1: Nrf2 qHTS screen for inhibitors: counterscreen for cytotoxicity; A549 ARE-Fluc cells, CellTiter-Fluor viability, 18-24 h; 0.16% of 390,000 active; Potency, µM (doses to about 46 µM), for the others: top-dose activity change, negative = cytotoxicity, actives largely listed as inhibitors; note: potency is the fitted concentration of half-maximal effect; % is set by controls: 0 for no effect and ±100 for the full control effect
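A549 ARE_Fluc cells in 5% FBS OPTI-MEM were exposed to compounds in concentration-response for 18-24 h at 37 deg C. Viability was read by CellTiter-Fluor fluorescence (Ex 405/Em 525) after 30 min, before the luciferase read.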
Nrf2 activator: qHTS of Nrf2 Activators. AREc32 ARE-luciferase reporter (MCF7-derived line), luminescence, 24 h. Potency, µM (titrated, usually from 46.1 µM), for the others: at the highest dose activation, hits mostly activators. 0.31% of 410,000 active. AID 624171, 2012; note: potency is the fitted concentration of half-maximal effect; % of control where 0% means no effect; nearly all actives have a fitted effect of over 65% in size
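ARE activation measured as luciferase luminescence (Steady-Glo, 30 min RT) in AREc32_Fluc cells after 24 hr compound exposure at 37 deg C, 5% CO2; cells seeded overnight at 1000/well in OPTI-MEM, 5% FBS.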
FLuc enzyme inh: Nrf2 qHTS screen for inhibitors: Purified Fluc Biochemical Counterscreen for Hit Validation | shares compounds with Nrf2 inh | purified firefly luciferase, luminescence inhibition | Potency, µM (highest dose often 57.5 µM), for inactives: at the top dose activity change, negative = inhibition, actives largely listed as inhibitors | 4% of 1,400 active | AID 720522, 2013; note: potency is the fitted concentration of half-maximal effect; % is set by controls: 0 for no effect and ±100 for the full control effect; nearly all actives have a fitted effect of over 65% in size
Target sequence (P08659 whole entry, looked up): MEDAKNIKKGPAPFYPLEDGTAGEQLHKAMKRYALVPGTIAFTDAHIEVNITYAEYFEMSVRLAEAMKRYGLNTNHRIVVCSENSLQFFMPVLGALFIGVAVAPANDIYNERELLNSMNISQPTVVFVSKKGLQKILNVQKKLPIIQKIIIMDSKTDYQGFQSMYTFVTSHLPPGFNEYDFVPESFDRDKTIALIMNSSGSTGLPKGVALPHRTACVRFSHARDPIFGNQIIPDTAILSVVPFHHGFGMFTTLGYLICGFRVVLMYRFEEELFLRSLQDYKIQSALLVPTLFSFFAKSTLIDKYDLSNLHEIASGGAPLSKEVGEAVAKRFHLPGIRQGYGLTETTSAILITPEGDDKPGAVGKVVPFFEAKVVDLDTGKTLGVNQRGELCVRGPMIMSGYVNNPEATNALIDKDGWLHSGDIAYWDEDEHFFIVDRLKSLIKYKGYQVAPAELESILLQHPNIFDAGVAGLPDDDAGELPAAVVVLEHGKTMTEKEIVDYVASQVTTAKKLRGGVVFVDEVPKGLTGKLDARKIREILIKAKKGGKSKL
A549 tox-2: Nrf2 qHTS screen for inhibitors: A549 ARE-Fluc Cytotoxicity Counterscreen for Hit Validation | A549 ARE-Fluc cells, cytotoxicity counterscreen | AID 720523, 2013 | Potency, µM (titrated, usually from 46.1 µM), for the others: top-dose activity change, negative = cytotoxicity, hits mostly inhibitors | 2% of 1,400 active | shares compounds with Nrf2 inh;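 note: potency is the fitted concentration of half-maximal effect; cells exposed to compounds for 18 to 24 hours; % is set by controls: 0 for no effect and ±100 for the full control effect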
Nrf2 ARE inh: Nrf2 qHTS screen for inhibitors: Nrf2 A549 ARE-Fluc Confirmation Assay for Hit Validation; shares compounds with Nrf2 inh; AID 720524, 2013; Potency, µM (doses to about 46.1 µM), for inactives: top-dose activity change, negative = inhibition, hits mostly inhibitors; A549 ARE-firefly luciferase reporter, luminescence; 74% of 1,400 active; note: potency is the fitted concentration of half-maximal effect; % is set by controls: 0 for no effect and ±100 for the full control effect; nearly all actives have a fitted effect of over 65% in size
* = called active by the depositor; ? = inconclusive; . = no result shown; [ ] = remark or other dose. Calls come from the whole dose curve; as a rule, active = well fitted curve in the direction sought with a large enough effect; inconclusive = small, poorly fitted or top-dose-only effect, or another doubt; inactive = no such curve, though single readings can be large; an effect the other way counts as inactive or inconclusive.

SMILES	B2AR arrestin	Nrf2 inh	miR-21 act	A549 tox-1	Nrf2 activator	FLuc enzyme inh	A549 tox-2	Nrf2 ARE inh
Cc1ccc(C)c(NC(=O)CSc2cn(CC(=O)N3CCCC3)c3ccccc23)c1	.	16%	10%	-1%	3%	.	.	.
COCCCn1c(=O)c2sccc2n2c(CCCC(=O)Nc3cccc(C(F)(F)F)c3)nnc12	.	-12%	3%	-9%	0%	.	.	.
Cc1cc(C(=O)NC2CCCc3c2cnn3-c2ccc(C)c(C)c2)n(C)n1 (centres undefined)	-1%	0.21µM*	23%	-21%	-1%	-7%	-11%	0.023µM*
Cc1cc(NC(=O)CSc2nc3c(sc4ccccc43)c(=O)n2CCCN2CCOCC2)n[nH]1	-1%	7.3µM*	24%	?	-1%	2%	?	10µM*
CC(=O)Nc1ccc(S(=O)(=O)N2CCN(S(=O)(=O)c3c(F)cccc3F)CC2)cc1	.	3%	.	8%	.	.	.	.
Cc1ccc(/C=C2/SC(=S)N(CCCC(=O)Nc3ccc(O)cc3)C2=O)cc1	0%	9.2µM*	?	?	3%	?	?	13µM*
O=C1c2ccccc2-n2c1nc1ccccc1c2=O	0%	5.2µM*	12%	-20%	4%	-26%	16µM*	6.5µM*
Cc1nc2ccc(NS(=O)(=O)c3ccc4c(c3)OCCO4)cc2s1	-1%	2.9µM*	19%	-25%	3%	-2%	-1%	6.5µM*
Cc1ncc(CO)c2c1Oc1nc(-c3ccccc3)nc(SCC(=O)Nc3cccc(O)c3)c1C2	0%	1.8µM*	-1%	?	0%	-2%	-14%	5.8µM*
CCC(=O)Nc1cccc(-c2cc3ccccc3oc2=O)c1	-1%	?	-52%	7%	2%	.	.	.
COc1cc(NC(=O)c2cccc(COCC(F)(F)C(F)F)c2)cc(OC)c1OC	0%	9.2µM*	4%	2%	0%[9.22 µM]	-7%	0%	-11%
O=C(C=Cc1ccccc1)c1cc(Br)ccc1O	.	?	.	0%	?	.	.	.
COc1ccccc1C(=O)NCCCNC(=O)c1cccnc1	-1%	1.8µM*	10%	4%	0%	-1%	12%	-11%
Cc1cc(C)c2c(N)c3cccc(C)c3nc2n1	4%	7.3µM*	?	-9%	-2%	-12%	-2%	3.3µM*
COc1cc(NC(=O)Cn2c(=O)oc3cc(S(=O)(=O)N4CCCCCC4)ccc32)cc(OC)c1	.	.	3%	0%	1%	.	.	.
c1ccc(-c2nc(-c3ccc(-c4ccon4)s3)no2)cc1	6%	?	43%	11%	10%	.	.	.
Cc1ccc(C(=O)NNC(=O)CCCN2C(=O)/C(=C/c3ccccc3Cl)SC2=S)cc1	-1%	9.2µM*	?	?	-1%	?	-4%	?
CC(C)(C)c1ccc(-n2ncc3c2CCCC3NC(=O)c2ccncc2)cc1 (centres undefined)	.	2.6µM*	.	-12%	0%	?	-6%	8.2µM*
Cc1nn(-c2ccc(NC(=O)c3ccncc3)cc2)c(C)c1Cl	0%	3.7µM*	20%	-7%	0%	-11%	-5%	7.3µM*
Cc1cccc(-c2noc(CN(C(=O)COc3ccc(Br)cc3C)C(C)C)n2)c1	.	-5%	6%	-12%	5%	.	.	.
O=C(N/N=C/C(Cl)=C/c1ccccc1)c1ccccc1F	5%	?	-64%	2%	?	.	.	.
CCN(CC)/[N+]([O-])=N/Oc1cc(O/N=[N+](\[O-])N(C)C)c([N+](=O)[O-])cc1[N+](=O)[O-]	.	19%	.	-25%	.	.	.	.
Fc1ccc(NC(=S)N2CCCN(c3ccc(C(F)(F)F)cn3)CC2)c(F)c1	-1%	2.9µM*	?	-7%	3%	2%	-7%	5.8µM*
COc1ccc(NC(=O)c2ccco2)cc1NC(=O)c1cccc(C)c1OC	.	?	-2%	?	6%	.	.	.
COc1cccc(-c2nc3c(C#N)c[nH]n3c2NC2CCCCC2)c1	.	5%	21%	-4%	-1%	.	.	.
SMILES	B2AR arrestin	Nrf2 inh	miR-21 act	A549 tox-1	Nrf2 activator	FLuc enzyme inh	A549 tox-2	Nrf2 ARE inh
Cc1nc(-c2cc(-c3ccc(Cl)cc3)no2)cs1	-1%	?	-53%	-1%	-2%	.	.	.
CCOC(=O)c1ccccc1NC(=O)COC(=O)CC(C)(C)CC1=NS(=O)(=O)c2ccccc2N1	.	.	?	-26%	-2%	.	.	.
Cc1cc(C(=O)NC2CCCc3c2cnn3-c2ccc(C(C)(C)C)cc2)n[nH]1 (centres undefined)	-1%	4.6µM*	7%	13%	4%	?	-11%	16µM*
Cc1ccc(Cl)cc1N1CCN(C(=O)CSc2nnc3n2C(C)(C)Cc2ccccc2-3)CC1	0%	6.5µM*	15%	?	0%	0%	?	6.5µM*
OC(c1ccccc1)(c1ccccc1)c1cnc2ccccn12	.	-14%	.	-3%	.	.	.	.
CCOC(=O)c1csc(NC(=O)c2ccccc2)n1	0%	?	-18%	7%	2%	.	.	.
COc1ccc(-c2nc(CCNC(=O)c3ccccc3)cs2)cc1OC	.	.	12%	0%	3%	.	.	.
CC(C)NC(=O)C1CCN(C(=O)c2cc3sccc3n2Cc2ccc(Cl)cc2)CC1	.	5.8µM*	?	-24%	0%	1%	?	4.1µM*
COc1cccc(CN2C(=O)c3ccccc3Sc3ccc(C(=O)NCCc4ccc(Cl)cc4)cc32)c1	.	?	9%	0%	4%	.	.	.
CC(=O)Nc1nonc1-c1nnc(SCc2ccccc2C)n1C	.	15%	-13%	7%	-1%	.	.	.
COc1ccc(-c2nc3c(c(SCC(=O)Nc4cccc(O)c4)n2)Cc2c(CO)cnc(C)c2O3)cc1	0%	-1%	-11%	10%	5%	.	.	.
